# AmpC detergent: qHTS Inhibitors of AmpC Beta-Lactamase (assay with detergent); P00811; AmpC hydrolysis of nitrocefin, absorbance 480 nm, 0.01% Triton; Potency, µM (titrated, usually from 114 µM), without a hit: at the top dose activity change, negative = inhibition, most hits filed as inhibitors; 0.041% of 370,000 active; AID 485294, 2010;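 further: 0% = no-compound wells and -100% = no-enzyme wells; nearly all actives have a fitted effect of over 25% in size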
# Target sequence (P00811 whole entry, looked up): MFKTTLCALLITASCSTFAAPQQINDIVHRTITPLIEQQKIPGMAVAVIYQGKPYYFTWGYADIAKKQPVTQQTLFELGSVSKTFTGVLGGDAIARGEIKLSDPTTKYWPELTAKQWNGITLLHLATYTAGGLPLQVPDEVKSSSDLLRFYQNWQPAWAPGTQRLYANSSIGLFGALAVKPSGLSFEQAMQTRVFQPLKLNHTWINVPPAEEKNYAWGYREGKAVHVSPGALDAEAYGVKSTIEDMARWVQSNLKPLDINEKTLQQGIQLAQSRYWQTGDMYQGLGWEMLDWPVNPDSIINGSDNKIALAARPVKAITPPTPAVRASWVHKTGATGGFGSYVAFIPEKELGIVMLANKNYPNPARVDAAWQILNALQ
#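 20 mM phosphate pH 7.0 + 0.01% (detergent screen) or 0.0001% Triton X-100; 5.3 nM AmpC reagent; cpd preinc 15 min RT; nitrocefin (800 uM stock) to start; A480 q20 s × 4 min; Activity was normalised to no-enzyme and no-compound control wells.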
# AmpC no deterg: qHTS Inhibitors of AmpC Beta-Lactamase (assay without detergent); P00811; AmpC nitrocefin hydrolysis, absorbance 480 nm, 0.0001% Triton; Potency, µM (highest dose often 57.1 µM), for the others: at the highest dose activity change, negative = inhibition, usual class: inhibitors; 0.52% of 330,000 active;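 further: plate controls were no compound for no effect and no enzyme for full effect; nearly all actives have a fitted effect of over 20% in size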
#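 20 mM phosphate pH 7.0 + 0.01% (detergent screen) or 0.0001% Triton X-100; 5.3 nM AmpC reagent; cpd preinc 15 min RT; nitrocefin (800 uM stock) to start; A480 q20 s × 4 min; Activity was normalised to no-enzyme and no-compound control wells.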
# Pf growth 96h: Primary qHTS for delayed death inhibitors of the malarial parasite plastid, 96 hour incubation | 6.9% of 320,000 active | AID 504834, 2011 | P. falciparum luciferase reporter growth, 96 h | Potency, µM (series often up to 28.7 µM), for the others: at the top dose activity change, negative = inhibition, actives largely listed as inhibitors; further: on the % scale 0 is the no-effect control and ±100 the full control effect
#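 Two parasite generations (96 h, 37 C, 5% CO2) of compound exposure in infected erythrocytes (0.05% parasitemia, 2% hematocrit). Luciferase-reporter P. falciparum; decreased luminescence indicates inhibited growth, aimed at apicoplast-acting delayed death.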
# Pf growth 48h: Primary qHTS for delayed death inhibitors of the malarial parasite plastid, 48 hour incubation; P. falciparum luciferase growth in erythrocytes, 48 h; Potency, µM (series often up to 28.7 µM), without a hit: at the highest dose activity change, negative = inhibition, hits mostly inhibitors; 5.9% of 310,000 active; AID 504832, 2011; further: on the % scale 0 is the no-effect control and ±100 the full control effect
#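 Read-out is firefly luciferase luminescence from an integrated reporter in P. falciparum, so falling signal marks reduced parasite growth. Infected erythrocytes were at 2% hematocrit and 0.1% parasitemia (final) in Albumax-supplemented RPMI 1640.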
# Sm TGR inh: qHTS Assay for the Inhibitors of Schistosoma Mansoni Peroxiredoxins. 3% of 360,000 active. Potency, µM (titrated, usually from 114 µM), for the others: at the highest dose activity change, negative = inhibition, hits mostly inhibitors. purified TGR, DTNB reduction, TNB absorbance 405 nm. Schistosoma mansoni thioredoxin glutathione reductase (TGR), Q962Y6; further: on the % scale 0 is the no-effect control and ±100 the full control effect; nearly all actives have a fitted effect of over 60% in size
#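 TGR 20 nM + NADPH 100 uM (dispensed conc.), cpd preinc 15 min RT; start with NADPH (500 uM addition) then DTNB (15 mM addition). Kinetic TNB absorbance, 405 nm filter. Four-parameter Hill fit across titration.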
# SARS PLpro yeast: qHTS of Yeast-based Assay for SARS-CoV PLP | Potency, µM (titrated, usually from 32.9 µM), inactives show top-dose activity, positive = growth rescue, most hits filed as activators | 0.19% of 330,000 active | AID 485353, 2010 | S. cerevisiae expressing SARS-CoV PLpro, growth rescue; calls by dose curve; further: 0% is about no effect; nearly all actives have a fitted effect of over 55% in size
# Starred values were filed as active, the others as inactive; u = inconclusive; x = not tested or not shown; [ ] = dose if it differs, or a comment. The list is not random: actives were taken first. Their share in the collection is about 12%. Unless noted, the call rests on the fitted dose curve; in most records, active means well fitted curve in the direction sought with a large enough effect; inconclusive means small, poorly fitted or top-dose-only effect, or another doubt; inactive means no such curve, though single readings can be large; an effect the other way counts as inactive or inconclusive. Potency means the concentration at half of the fitted maximal effect.
SMILES,AmpC detergent,AmpC no deterg,Pf growth 96h,Pf growth 48h,Sm TGR inh,SARS PLpro yeast
COc1ccc(Cl)cc1C(=O)OCC(=O)Nc1cccnc1Cl,8%,-2%,-1%,u,2%,-3%
CCOc1ccc(C(=O)Nc2ccc(NC(=O)c3ccccc3)c(C)c2)cc1[N+](=O)[O-],5%,-12%,0.21µM*,12%,4%,4%
CCN1CCOC(CC(=O)Nc2ccc([N+](=O)[O-])cc2)C1=O (stereo not given),8%,-16%,57%,60%,20µM*,-19%
CCN1C(=O)/C(=C\c2cn(-c3ccccc3)nc2-c2cccnc2)SC1=S,-1%,-22%,u,12µM*,0%,0%
Cc1ccccc1OCCSc1nc2ccc(NC(=O)c3cccs3)cc2s1,4%,x,x,x,3%,x
C=C(C)[C@@H]1CC=C(CN2CCC(N3CCC(C(=O)N4CCCC4)CC3)CC2)CC1,-9%,84%,2%,7.4µM*,-17%,-4%
CC1(C)C2CCC1(C)C(NC(=O)/C=C/c1ccccc1)C2 (stereo not given),0%,-24%,-26%,7.4µM*,6%,-34%
NNC(=O)CN1C(=O)Nc2ccc(Br)cc2C1c1ccccc1 (stereo not given),3%,8%,73%,u,-13%,u
CCC1CCCCN1C(=O)c1ccc(OC2CCN(C(=O)C3CC3)CC2)cc1 (stereo not given),1%,45%,-7%,-9%,u,0%
COc1cccc(CNC(=O)CCCC(=O)NC(C)CCc2ccccc2)c1 (stereo not given),u,60%,u,-13%,10%,2%
CCCn1c(SCC(=O)N2c3ccccc3Sc3ccccc32)nc2c1c(=O)n(C)c(=O)n2C,-1%,-11%,u,-7%,4%,-6%
Cc1ccc(-c2nn(-c3ccccc3)cc2CN(Cc2ccccc2)C(=O)c2ccco2)o1,-14%,-22%,12µM*,x,0%,-1%
Cc1cccc(Nc2ncnc3onc(-c4ccc(F)cc4)c23)c1C,u,-17%,u,u,-1%,-8%
COc1ccc(C2c3c(n(C)c4ccccc34)C(=O)N2CC(=O)Nc2cc(Cl)ccc2C)cc1 (stereo not given),12%,x,x,x,0%,x
Cc1nc2sc3c(c2c(=N)n1N)CC(C)(C)OC3,-9%,-8%,13%,2%,10%,1%
COC(=O)c1ccccc1NC(=O)CCCn1nc(C)c2c(C)n(-c3ccccc3)nc2c1=O,-6%,-3%,15µM*,u,8%,3%
CCCCN1C(=O)C2ON(c3ccccc3C)C(c3ccco3)C2C1=O (stereo not given),-1%,0%,85%,13µM*,-34%,-16%
CCOc1ccccc1OCC(=O)Nc1cc(S(=O)(=O)N2CCCCC2)ccc1N1CCN(CC)CC1,-12%,240%,3.3µM*,10µM*,4%,-4%
COc1ccc(OC)c(C2CC(=O)c3c([nH]c(C(=O)OCC4CCCCC4)c3C)C2)c1 (stereo not given),-4%,x,x,x,-1%,x
CCOc1ccc(Cl)cc1CNCCCSc1ncccn1,-6%,-25%,13µM*,27%,-1%,0%
O=C(N/N=C1/CC2C=CCC12)c1cccs1 (stereo not given),-4%,-23%,26%,102%,-4%,-10%
CCN1CCCC(CO)(Cc2ccccc2)C1 (stereo not given),4%,-6%,u,39%,u,1%
CCc1cccc(NC(=O)CCS(=O)(=O)c2ccc(C)cc2)c1,-1%,x,x,x,-6%,x
Cc1ccccc1[C@@]1(C)ON(c2ccccc2C(F)(F)F)C1=O,3%,-16%,1µM*,1.7µM*,1%,-20%
c1ccc(Cn2nnnc2C(c2cccnc2)N2CCN(C3CCCCC3)CC2)cc1 (stereo not given),-6%,6%,13µM*,u,-11%,9%
SMILES,AmpC detergent,AmpC no deterg,Pf growth 96h,Pf growth 48h,Sm TGR inh,SARS PLpro yeast
CC(NC(=O)C(C)N1CCN(Cc2ccccc2)CC1)c1ccc(F)cc1 (stereo not given),1%,54%,32%,0%,3%,-9%
Cc1cc(F)ccc1Oc1cc(NN2CCCCC2)c([N+](=O)[O-])cc1[N+](=O)[O-],u,-34%,u,17%,0%,6%
Cc1cccc(OCC(=O)Nc2ccccc2-c2ccccc2)c1,2%,-10%,0%,3%,3%,-7%
O=S(=O)(c1ccc(OCC(O)CN2CCCC2)cc1)N1CCOCC1 (stereo not given),-5%,4%,4%,x,-4%,17%
Cc1c(C=O)c(C=O)c(C)n1Cc1ccccc1,6%,-17%,5.2µM*,x,-19%,-17%
CN1CCN(C(=O)/C=C/c2cn(-c3ccccc3)nc2-c2ccc3c(c2)OCCO3)CC1,3%,172%,u,12µM*,-1%,0%
O=C(Nc1ccncc1)c1ccc(Cl)c(S(=O)(=O)N2CCCC2)c1,-10%,-26%,u,12µM*,-2%,-5%
Cc1ccccc1OCC(=O)Nc1ccc(OCc2cc(=O)n3ccsc3n2)cc1,10%,x,x,x,9%,x
COc1ccc(CCN(C)C(=O)c2cc(-c3ccccc3)nc3ccccc23)cc1OC,7%,179%,7.4µM*,13µM*,u,1%
COc1ccc(OC(C)C(=O)N2CCC(C)CC2)cc1 (stereo not given),u,-3%,-6%,x,0%,0%
COc1ccccc1CNC(=O)c1cc(S(=O)(=O)N2CCOCC2)cn1C,-19%,7%,u,-9%,-22%,7%
CCc1ccc(C(=O)CC2(O)C(=O)N(CCc3ccccc3)c3ccc(Cl)cc32)cc1 (stereo not given),-1%,x,x,x,-5%,x
Cc1ccc(NC(=O)C2C3C=CC4(O3)C2C(=O)N(CCN2CCOCC2)C4C(=O)NC2CCCCC2)cc1C (stereo not given),-13%,11%,u,-5%,-27%,1%
NNC(=O)CN1C(c2ccc(Br)cc2)=Nc2ccc(Br)cc2C1c1ccccc1 (stereo not given),-7%,-27%,u,10µM*,0%,-22%

# Screening data deposited in PubChem BioAssay by National Center for Advancing Translational Sciences (NCATS).
